Tests used:
Test in all cases: PBM binding z-score (relative to random genomic background probes); higher = stronger binding; sequences stand for … in GC…GCGATTGACAGCGTAGAATGAAGG
[1] = test system: FXR:RXRa (NR concentration 270 nM, RXRa partner concentration 90 nM)
How it was run: (§1)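 Ligand-free nuclear receptor dimers were applied to custom Agilent 4×180K protein-binding microarrays whose double-stranded probes carried direct-repeat seeds, single-nucleotide variants, half-site ablations and random human genomic background sequences in 34-nt variable regions. Incubation lasted 1 h. Binding z-scores were computed against the random background probes from regression-normalized fluorescence.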

[2] = test system: LXRa:RXRa (NR concentration 270 nM, RXRa partner concentration 90 nM)
How it was run: as §1

[3] = test system: LXRa homodimer (NR concentration 270 nM)
How it was run: as §1

[4] = test system: LXRb:RXRa (NR concentration 270 nM, RXRa partner concentration 90 nM)
How it was run: as §1

[5] = test system: LXRb homodimer (NR concentration 270 nM)
How it was run: as §1

[6] = test system: PPARa:RXRa (NR concentration 270 nM, RXRa partner concentration 90 nM)
How it was run: as §1

[7] = test system: PPARg:RXRa (NR concentration 180 nM, RXRa partner concentration 90 nM)
How it was run: as §1

[8] = test system: PPARg:RXRa 270nM:90nM, anti-RXR (NR concentration 270 nM, RXRa partner concentration 90 nM)
How it was run: as §1

[9] = test system: PPARg:RXRa 30nM:10nM, anti-RXR (NR concentration 30 nM, RXRa partner concentration 10 nM)
How it was run: as §1

[10] = test system: PPARg:RXRa 90nM:30nM, anti-RXR (NR concentration 90 nM, RXRa partner concentration 30 nM)
How it was run: as §1

Sequence	PBM binding z-score [1]	PBM binding z-score [2]	PBM binding z-score [3]	PBM binding z-score [4]	PBM binding z-score [5]	PBM binding z-score [6]	PBM binding z-score [7]	PBM binding z-score [8]	PBM binding z-score [9]	PBM binding z-score [10]
AGTCAAAGTTCTTCTAGGTAACGTAAGATATGCT	0.261	-0.366	0.0883	-0.0374	0.0414	0.304	0.844	1.16	0.354	0.549
CGAACTAGGTCACCAGGGCAGTGAAGAGGTTGGA	3.67	2.48	0.0109	1.52	-0.639	5.2	8.69	6.86	4.52	6.42
CCGACTGGGGCAAAGGTTACCATGCTCAGTACGA	1.68	1.51	-0.384	1.97	-0.983	5.76	11	9.85	11.5	11.4
CGGACTAGGTCACCAGGACAGTGAAGAGGTTGGA	3.78	2.23	-0.177	1.34	-0.742	4.41	8.1	6.5	4.18	5.97
CAAAGTAGGTCAAGAGGTCAAAGTCCGCTTCCCG	7.25	6.52	6.36	5.69	2.34	6.74	10.3	8.87	7.55	9.17
CGAACTAGGTCAGAACAGTACAGTGAAGGATGAT	1.08	0.839	0.06	0.623	-0.447	2.86	5.05	4.39	1.99	3.68
CCTACTGGGCCACGTAAGGTCATTGATTCAGTGA	3.42	5.12	3.52	3.3	-0.468	3.47	3.29	3.76	0.808	2.54
CGAACCAGGTCACCAGGACAGTGAAGAGGTTGGA	5.33	3.4	0.19	2.53	-0.432	4.96	6.6	5.66	2.44	4.73
CGAACTAGCTCACCAGGACAGTGAAGAGGTTGGA	-0.472	-0.64	-0.125	-0.561	-0.585	-0.517	0.165	-0.517	-0.602	-0.751
AATACAGGGTCACTAGGCCCGAGTAGGTACGAAT	6.16	4.62	0.516	3.53	0.618	5.37	6.32	5.26	2.34	4.04
ATATGTAGGTTAGGTTCATTCAGAAAGTAGGGAA	1.59	2.28	0.871	2.34	1.28	4.1	4.93	4.37	2.49	4.03
CAACCTAGGTCACGAAAGGTCAAAGTCGAATGAC	7.63	8.28	8.29	7.81	2.82	6.92	7.93	7.32	4.53	6.39
CGAACTAAGTCAAAGGACAGTGAAAGGCGACGTA	-0.166	-0.175	-0.153	-0.345	-0.704	1.52	2.74	4.16	1.7	3.85
GATACAGGGTCAGCTAGAGGGCAGAGTATGGAAA	4.97	3.61	0.31	3.04	-0.0711	4.5	4.11	3.6	0.823	2.38
CGAACTAGGTCACCAGGACAGTAAAGAGGTTGGA	4.28	2.44	0.233	1.93	0.13	5.1	9.15	7.03	4.73	6.51
GATACAGGGTCAACTAGAGGCCAGAGTATGGAAA	7.52	5.21	0.703	4.77	0.877	6.2	6.7	5.69	2.72	4.61
TAGCCTAGGTCAGATCGGGCCAGTCTACGCTATA	1.89	1.15	-0.542	0.223	-0.401	1.82	0.647	0.822	-0.388	0.205
AGTCATAGTTCACTAGGTAACGTAAGATTCAGCT	0.829	1.51	0.415	1.11	0.233	3.01	3.89	3.82	1.59	2.88
CGTCCAAGGTCATAGGAGTTCAGTGAAGACAGAT	7.7	7.41	5.13	5.15	0.66	5.9	4.86	5.44	1.9	4.2
TCTGCTAGGTCAGTTGGGCAGCTAACGAGCTGCC	0.934	0.385	-0.629	0.223	0.28	1.12	0.0296	1.52	0.946	1.17
CGTACTAGGTCAAAGGACAGTGAAAGGCGACGTA	3.86	2.77	0.17	1.89	-0.0877	4.83	9.74	7.95	8.11	9.06
ATATGTAGGTTAGGGTCATTCTGAAAGTAGGGAA	4.59	3.97	1.34	4.53	1.8	5.46	7.45	6.24	3.83	5.9
CGAACTAGGTCACCAGGACAGTGAGGAGGTTGGA	3.89	2.25	0.127	1.33	-0.378	4.93	7.97	6.87	4.45	6.61
ATCGAAAGGTCGTGAGGTGACTATACAGAAAGGC	5.54	4.2	0.422	3.45	0.557	5.49	4.59	4.64	1.98	3.39
